Out of some 2,400 compounds screened, about 580 (24%) were called active. These entries were drawn from the full list. A number with no mark means an inactive call.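 The calls were made as follows: active = activity change at or above the mean plus 3 SD of buffer wells without dofetilide, per plate; inactive = the rest.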

Potassium voltage-gated channel subfamily KQT member 2 (Rattus norvegicus), sequence (O88943 whole entry, looked up): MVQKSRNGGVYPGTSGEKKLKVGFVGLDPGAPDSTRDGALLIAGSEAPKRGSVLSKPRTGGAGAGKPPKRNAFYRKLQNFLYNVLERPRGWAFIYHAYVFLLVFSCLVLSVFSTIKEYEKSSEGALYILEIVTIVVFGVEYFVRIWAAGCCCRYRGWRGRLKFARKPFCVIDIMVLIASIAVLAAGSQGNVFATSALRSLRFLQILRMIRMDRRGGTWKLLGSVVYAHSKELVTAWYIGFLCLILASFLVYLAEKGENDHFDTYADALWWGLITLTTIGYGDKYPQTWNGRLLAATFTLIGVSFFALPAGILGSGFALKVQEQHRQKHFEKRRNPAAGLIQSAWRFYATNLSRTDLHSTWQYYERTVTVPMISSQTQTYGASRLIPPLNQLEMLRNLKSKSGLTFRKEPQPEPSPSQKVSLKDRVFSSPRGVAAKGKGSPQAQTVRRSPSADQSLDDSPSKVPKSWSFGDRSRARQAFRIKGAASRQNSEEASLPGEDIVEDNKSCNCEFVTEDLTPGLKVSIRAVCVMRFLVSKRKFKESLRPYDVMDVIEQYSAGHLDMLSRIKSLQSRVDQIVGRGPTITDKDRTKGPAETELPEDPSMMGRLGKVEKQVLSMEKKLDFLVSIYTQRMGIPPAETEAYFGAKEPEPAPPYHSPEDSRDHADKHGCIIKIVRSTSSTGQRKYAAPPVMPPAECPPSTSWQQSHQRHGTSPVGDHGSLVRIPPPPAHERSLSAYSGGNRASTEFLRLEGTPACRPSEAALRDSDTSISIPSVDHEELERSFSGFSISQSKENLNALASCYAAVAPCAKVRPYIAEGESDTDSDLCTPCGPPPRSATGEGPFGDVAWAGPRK

The assay concerns the target Potassium voltage-gated channel subfamily KQT member 2 (Rattus norvegicus) (UniProt O88943). Nature of the assay: rat KCNQ2 channel activation by compounds alone, confirmation, counter-screen for hERG block protector project, cell-based, CHO, FluxOR thallium flux (AID 1942).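 Also: normalized value minus buffer-control mean plus three SD of buffer wells.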 The note with it: CHO-KCNQ2 cells, FluxOR thallium flux fluorescence; at 10 µM; stronger effect = higher value.
In the case of `CCc1c(C)nc(SC)n(CC#N)c1=O`, the activity change, less the hit threshold is -14.4%. As for `O=C1OCCC1Sc1nc2ccccc2c(=O)n1Cc1ccc(F)cc1` (stereo not given), the activity change, less the hit threshold is -2%.

In the case of `C/C(=N/NC(=S)Nc1cccc(C)c1)c1cccc([N+](=O)[O-])c1`, the activity change, less the hit threshold was -13.2%. To `Fc1ccc(NC(=S)Nc2nccs2)cc1` belongs 1.8% (active); to `COc1ccccc1NC(=O)C1CCCN1C(=O)NCc1ccccc1` (stereo not given), -24.2%; to `CC(C)c1ccc(NC(=O)C2CC3CCC2C3)cc1` (stereo not given), 21.5% (active). To `O=c1[nH]c2ccc(S(=O)(=O)NCc3ccccc3)cc2[nH]1` belongs -14%.

For `c1ccc(OCc2nn3c(Cn4cnc5ccccc54)nnc3s2)cc1`, the activity change, less the hit threshold was -20.8%. Under `NS(=O)(=O)c1ccc(NC(=O)c2ccc(S(=O)(=O)N3CCc4ccccc43)cc2)cc1` stands -7.3%; under `CCCN(Cc1ccccc1)C(=S)NC(=O)c1ccccc1[N+](=O)[O-]`, 92.5% (active); under `CC(Oc1ccc(Cl)cc1Cl)C(=O)NC(=S)N1CCc2ccccc21` (stereo not given), 24.1% (active). To `O=C(Nc1ccc(Cl)cc1Cl)c1n[nH]c(Cn2cncn2)n1` belongs -6%; to `c1ccc2c(c1)c1ccccc1n1c(-c3ccc4c(c3)OCO4)nnc21`, -10%; to `CCC1Nc2ncnc(N3CCOCC3)c2N(Cc2ccc(C)cc2)C1=O` (stereo not given), -18.9%.

Take `CCCOc1ccc(CN(CCC#N)C(=S)NC(=O)c2ccccc2)cc1`: the activity change, less the hit threshold was 7.3% (active). On to `Nc1nc2n(n1)C(=O)CC(c1ccc(Cl)cc1)N2` (stereo not given), for which the activity change, less the hit threshold is -10.5%. To `O=C(NC(=S)Nc1ccc(N2CCCCC2)cc1)c1cccs1` belongs -9.5%; to `Cc1ccc(OCC(=O)NC(=S)Nc2ccc(Br)cn2)cc1`, 12.4% (active). Regarding `CC(C)(C)c1cc(C(=O)NNC(=O)c2ccc(Cl)cc2)no1`, the activity change, less the hit threshold is 24% (active). Regarding `O=C(CCCOc1ccc(Cl)cc1Cl)Nc1ccccc1C(=O)O`, the activity change, less the hit threshold is -39.2%. To `Cc1nonc1CN(C)C(=O)c1ccc(OC2CCN(Cc3ccccn3)CC2)cc1` belongs -5.7%; to `COCCN(C(=O)CSc1nnc(C)n1Cc1ccccc1)c1c(N)n(CC(C)C)c(=O)[nH]c1=O`, -21.8%; to `COC(=O)c1sccc1NC(=S)NCc1ccc(Cl)cc1`, 3.3% (active).

Take `COC(=O)n1c(=S)oc2cc(Cl)ccc21`: the activity change, less the hit threshold was -10%.

In the case of `COc1ccc(CCNC(=O)CC(NS(=O)(=O)c2ccc(NC(C)=O)cc2)C(C)C)cc1OC` (stereo not given), the activity change, less the hit threshold was -17.8%. Under `Fc1cccc2sc(Nc3nnc(-c4ccco4)o3)nc12` stands 25.3% (active); under `C=CCn1c(=S)[nH]c2scc(-c3cccs3)c2c1=O`, 93.7% (active). To `O=C(CCNS(=O)(=O)c1ccc(Cl)cc1)OCC(=O)N1CCN(C(=O)c2ccco2)CC1` belongs -17.9%; to `Cc1cccc(N=Cc2cc(Br)cc(Cl)c2O)c1`, 30.4% (active). To `C=CCn1c(=S)[nH]c2sc3c(c2c1=O)CCC3` belongs 34.8% (active).
